HPGD inh: qHTS Assay for Inhibitors of HPGD (15-Hydroxyprostaglandin Dehydrogenase); purified HPGD, NADH fluorescence kinetic, PGE2 substrate; Potency, µM, actives largely listed as inhibitors; 150,000 tested, 4.3% active; AID 894, 2007
Target sequence (P15428 whole entry, looked up): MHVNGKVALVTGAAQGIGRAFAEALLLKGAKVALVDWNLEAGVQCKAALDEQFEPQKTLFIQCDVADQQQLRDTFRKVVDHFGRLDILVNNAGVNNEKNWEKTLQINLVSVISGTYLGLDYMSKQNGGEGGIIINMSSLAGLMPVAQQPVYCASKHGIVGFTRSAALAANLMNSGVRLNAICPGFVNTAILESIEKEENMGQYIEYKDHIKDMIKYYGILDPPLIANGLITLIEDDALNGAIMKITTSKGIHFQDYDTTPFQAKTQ
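20 nM HPGD preincubated 15 min at room temperature with compound in 50 mM Tris-HCl pH 8, 0.01% Tween 20. Started with 1 mM NAD+ and 30 uM prostaglandin E2; NADH fluorescence (360/450 nm) read 5 times over 30-s intervals, last minus first.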
ALDH1A1 block: qHTS Assay for Inhibitors of Aldehyde Dehydrogenase 1 (ALDH1A1); Aldehyde dehydrogenase 1A1 (Homo sapiens), P00352; Purified ALDH1A1, NADH fluorescence, propionaldehyde substrate; Potency, µM (series often up to 75.3 µM), usual class: inhibitors; 220,000 tested, 7.3% active; AID 1030, 2008
PNC inhibitor: High Content Assay for Compounds that inhibit the Assembly of the Perinucleolar Compartment; AID 2417, 2010; 140,000 tested, 3.1% active; activity change (PNC), negative = inhibition, % at 10 µM; PC3M PTB-GFP, PNC prevalence imaging, 16 h; active compounds read low;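 active = readout at or below -70, meaning at least 70% loss of cells showing the perinucleolar compartment, a nuclear body marking cancer cells; inconclusive = readout between -30 and a set limit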
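PC3M cells stably expressing PTB-GFP, 750–1000 cells/well, treated 16 h at 37 °C with compound (23 nl of library stock), in duplicate. After paraformaldehyde fixation and Hoechst stain, imaged at 20x; PNC prevalence scored by image analysis.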
KinaseGlo FLuc: Counterscreen for Luciferase (Kinase-Glo TM) Inhibition; Luciferin 4-monooxygenase (Photuris pensylvanica), Q27757; Kinase-Glo luciferase, ATP luminescence, 8 min; Potency, µM (titrated, usually from 38.3 µM), actives largely listed as inhibitors; 200,000 tested, 0.28% active; active = well fitted inhibition curve with a large enough effect; inconclusive = small, poorly fitted or top-dose-only effect; note: nearly all actives have a fitted effect of over 60% in size
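Kinase-Glo luciferase light output from ATP and luciferin was measured with 10 uM ATP, within the enzyme's linear range. Buffer: 50 mM imidazole pH 7.2, 50 mM KCl, 7 mM MgCl2, 0.01% Tween 20, 0.05% BSA; luminescence read after 8 min at ambient temperature.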
IMPase cell inh: qHTS Assay for Identifying the Cell-Membrane Permeable IMPase Inhibitors. 120,000 tested, under 10 active. Inositol monophosphatase 1 (Rattus norvegicus), P97697. inhibition (IP1 accumulation), % at 46.1 µM. CHO-M1 cells, IP1 accumulation, HTRF TR-FRET ratio; active = well fitted curve in the direction sought with a large enough effect in the signal ratio, not every such curve was filed as active; inconclusive = small, poorly fitted or top-dose-only effect, or a change in a side signal; inactive = no such curve, though single readings can be large or run the other way; the % refers to the signal ratio;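 note: cells stimulated with carbachol in lithium chloride buffer; higher means more IMPase inhibition seen as more IP1 and lower FRET ratio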
Target sequence (P97697 whole entry, looked up): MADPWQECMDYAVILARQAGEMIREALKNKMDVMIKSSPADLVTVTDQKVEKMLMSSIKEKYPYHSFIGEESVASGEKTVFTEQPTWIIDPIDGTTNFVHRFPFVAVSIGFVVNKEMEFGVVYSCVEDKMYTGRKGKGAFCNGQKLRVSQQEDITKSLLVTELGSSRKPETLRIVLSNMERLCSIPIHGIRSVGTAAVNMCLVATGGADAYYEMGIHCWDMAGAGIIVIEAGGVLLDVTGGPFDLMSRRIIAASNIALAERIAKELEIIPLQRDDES
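Elevated IP1 in lysates lowers TR-FRET signal (665/620 ratio and 620 channel reported). Cells were CHO-M1, given carbachol (50 uM as added) plus 50mM LiCl, pH 7.4, 30 min, 37C; compounds titrated up to 46 uM; AC50 by Hill equation.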
LMNA splice mod: qHTS Assay for Modulators of Lamin A Splicing. 200,000 tested, 0.01% active. HeLa LMNA splicing GFP/RFP minigene ratio, 48 h. AID 1487, 2009. Potency, µM (doses to about 46.1 µM), actives largely listed as inhibitors; active = well fitted inhibition curve with a large enough effect in the signal ratio, with a control signal flat, not every such curve was filed as active; inconclusive = small, poorly fitted or top-dose-only effect, or effect the other way, or a change in a side signal; the % refers to the signal ratio
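S3 HeLa cells stably expressing lamin A-EGFP splicing minigene plus DsRed2, 600 cells/well, 48 h compound exposure at 37C. Laser-scanning cytometry; analysed as GFP (500-530 nm)/RFP (575-640 nm) total intensity ratio; 0.5% DMSO vehicle.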
Of the large screens only hits and unclear results are named; the others gave an inactive call. An excerpt weighted towards active compounds, which were near 10% of everything screened. Unless noted, calls come from the whole dose curve; as a rule, active = well fitted inhibition curve with a large enough effect (not every such curve was filed as active); inconclusive = small, poorly fitted or top-dose-only effect, or another doubt; inactive = no such curve, though single readings can be large or run the other way.

CCOc1ccc(CCNC(=O)CN2CCN(Cc3ccc(Cl)cc3)C2=O)cc1OCC	none (no result: HPGD inh, ALDH1A1 block, PNC inhibitor, KinaseGlo FLuc, LMNA splice mod)
Cc1nn(-c2ccccc2)c(C)c1C(=O)OCC(=O)NC12CC3CC(CC(C3)C1)C2	ALDH1A1 block 8.9µM
CCN1CCN(C(c2ccccc2)c2sc3nc(-c4ccco4)nn3c2O)CC1 (stereo not given)	none (no result: HPGD inh, ALDH1A1 block, PNC inhibitor, KinaseGlo FLuc, IMPase cell inh)
Clc1cccc(N2CCN(c3nnnn3-c3ccccc3)CC2)c1	ALDH1A1 block inconclusive, LMNA splice mod inconclusive (no result: HPGD inh, PNC inhibitor, IMPase cell inh)
CC(=O)Oc1ccc(OC(C)=O)c(SCCCCCN2CCOCC2)c1	HPGD inh 18µM, LMNA splice mod inconclusive
Nn1cnnc1SCC(=O)Nc1ccc(C2CCCCC2)cc1	ALDH1A1 block 11µM
Cc1ccc(SCCNS(=O)(=O)c2ccc3c(c2)OCCO3)cc1	ALDH1A1 block 1.4µM, LMNA splice mod inconclusive
O=C(O)CC[P+](c1ccccc1)(c1ccccc1)c1ccccc1	none (no result: PNC inhibitor, IMPase cell inh, LMNA splice mod)
O=C(NNS(=O)(=O)c1ccccc1)C1CCN(S(=O)(=O)c2ccccc2)CC1	ALDH1A1 block inconclusive
C=CCN1C(c2ccc(OCC)cc2)=CS/C1=C(\C#N)c1nnc2n1CCCCC2	HPGD inh 28µM, ALDH1A1 block 14µM, PNC inhibitor inconclusive, LMNA splice mod inconclusive
CCCCCCCCCC(=O)N[C@@H](CN1CCOCC1)[C@@H](O)c1ccccc1	none (no result: HPGD inh, ALDH1A1 block, PNC inhibitor, KinaseGlo FLuc, LMNA splice mod)
O=C(CNc1ccc2ccccc2c1)N/N=C/c1cc2ccccc2nc1Cl	ALDH1A1 block 22µM, LMNA splice mod inconclusive (no result: IMPase cell inh)
COCCNc1nc(-c2c(C)noc2C)nc2ccccc12	LMNA splice mod inconclusive (no result: HPGD inh, PNC inhibitor, KinaseGlo FLuc, IMPase cell inh)
O=C(/C=C/c1ccccc1[N+](=O)[O-])NC1CCCC1	ALDH1A1 block 14.1µM (no result: HPGD inh, PNC inhibitor, IMPase cell inh, LMNA splice mod)
CN(C)C(=O)c1ccc(-c2ccc3ncnc(NC4CCNCC4)c3c2)cc1	HPGD inh inconclusive, ALDH1A1 block inconclusive (no result: PNC inhibitor, IMPase cell inh)
CC1CCN(C(=O)CN2C(=O)c3cccc4cccc(c34)C2=O)CC1	ALDH1A1 block inconclusive (no result: HPGD inh, PNC inhibitor, IMPase cell inh)
CCN(C(=O)c1ccco1)c1nnc(-c2ccc(OC)cc2)s1	HPGD inh inconclusive, ALDH1A1 block inconclusive, PNC inhibitor -100
Cc1ccc(NC(=O)CN2C(=O)S/C(=C/c3ccc(-c4cc(C(=O)O)ccc4C)o3)C2=O)cc1C	HPGD inh 31.6µM, ALDH1A1 block inconclusive
COC(=O)c1ccc(CSc2nnc(Nc3ccc(OC)cc3)s2)o1	PNC inhibitor inconclusive
CCCc1ccc(C#N)c(SC2CC(=O)N(c3ccc(OC)cc3)C2=O)n1 (stereo not given)	ALDH1A1 block inconclusive, LMNA splice mod inconclusive (no result: HPGD inh, PNC inhibitor, IMPase cell inh)
COc1ccc(CCNS(=O)(=O)c2ccc(C3CNC(=O)C3)cc2)cc1OC (stereo not given)	PNC inhibitor -118.9
Cc1cccc(NC(=O)NCCc2ccc(Cl)cc2)c1	ALDH1A1 block 35µM (no result: HPGD inh, PNC inhibitor, IMPase cell inh)
O=C(CCN1CCN(c2ccccc2F)CC1)Nc1ccccc1F	PNC inhibitor inconclusive
COC(=O)c1csc(C(=O)c2c[nH]c3ccccc23)n1	none (no result: PNC inhibitor, IMPase cell inh, LMNA splice mod)
Nc1c(N2CCCCC2)c(=O)[nH]c(=O)n1-c1ccccc1	PNC inhibitor -84
Cc1ccccc1-c1nc2scc(CCNS(=O)(=O)c3ccccc3)n2n1	none (no result: HPGD inh, ALDH1A1 block, PNC inhibitor, KinaseGlo FLuc, IMPase cell inh)
COc1ccc(C(=O)NCc2nnc(SCC(=O)N3CCc4ccccc43)n2CCc2ccccc2)cc1	ALDH1A1 block 0.631µM
O=C(NCc1cccc(CNC(=O)c2ccco2)c1)c1ccco1	HPGD inh 14.1µM, ALDH1A1 block inconclusive, PNC inhibitor inconclusive
Cc1cnc(CNc2ncnc3ccc(-c4c(C)noc4C)cc23)cn1	LMNA splice mod 7.1µM (no result: HPGD inh, PNC inhibitor, KinaseGlo FLuc, IMPase cell inh)
Cc1cc2oc3c(c(=O)c2cc1C)C(c1ccc(F)cc1)N(CCCN1CCOCC1)C3=O (stereo not given)	ALDH1A1 block 7.08µM
COc1ccccc1CNC(=O)CN1C(=O)CSc2ccc(S(=O)(=O)N3CCCCC3)cc21	none (no result: HPGD inh, ALDH1A1 block, PNC inhibitor, KinaseGlo FLuc, IMPase cell inh)
COc1cc(C2Oc3nc(SC)nnc3-c3ccccc3N2C(C)=O)cc(Cl)c1OC (stereo not given)	none (no result: HPGD inh, ALDH1A1 block, PNC inhibitor, KinaseGlo FLuc, LMNA splice mod)
Cc1cc(NC(=O)CCl)n(-c2nc3ccccc3s2)n1	ALDH1A1 block 4µM (no result: HPGD inh, PNC inhibitor, IMPase cell inh)
CS(=O)(=O)Nc1c(O)ccc2c1CCCC2C1=NCCN1 (stereo not given)	none (no result: HPGD inh, PNC inhibitor, KinaseGlo FLuc, IMPase cell inh, LMNA splice mod)
O=C(O)CCSCc1ccc(I)cc1	none (no result: PNC inhibitor, IMPase cell inh, LMNA splice mod)

From PubChem
